Results published in the supplement of paper PMC11537057.
Where a name gives a salt, the structure may show the parent alone. The whole screen tested about 1,700 compounds, of which about 15 (0.9%) showed activity.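 How the source made its calls: active = infection cut by 80% or more with cell growth above 90% in both runs; inactive = the rest.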 The entries come from a sample that favours actives as a whole.

Tested on: HSV-1 strain 17 YFP-ICP4 in A549
Test: HSV-1 infection relative to DMSO (ICP4-YFP per H2B-RFP signal); higher = more viral infection (less antiviral activity), active = hit call of the paper
Conditions: 10 µM; 48 h; MOI: 0.1
Procedure: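 Selleck FDA-approved library (L1300) screened in duplicate at 10 µM on A549 H2B-mRuby cells in 384-well plates, infected with HSV-1 strain 17 YFP-ICP4 at MOI 0.1 one hour before drug addition. Imaged after 2 days at 37°C. Cell growth (H2B-RFP) and infection (ICP4-YFP) are expressed as % of DMSO-treated wells. Hits: growth >90% and infection <20% of DMSO.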

Compound	HSV-1 infection
Cc1cccc(C)c1N(CC(=O)Nc1ccc(-c2ncon2)cc1)C(=O)C1CCS(=O)(=O)CC1 [Amenamevir]	2.63% (active)
[OH][Al]([OH])[OH] [Aluminium hydroxide]	113% (inactive)
COc1ccc([C@]2(C#N)CC[C@@H](C(=O)O)CC2)cc1OC1CCCC1 [Cilomilast]	94% (inactive)
COc1cc(O)c(C(=O)Nc2nc(C(=O)NCCN(C(C)C)C(C)C)cs2)cc1OC [Acotiamide]	116% (inactive)
COc1cc(O)c(C(=O)Nc2nc(C(=O)NCCN(C(C)C)C(C)C)cs2)cc1OC [Acotiamide hydrochloride]	75.1% (inactive)
Cc1c(-c2ccc(O)cc2)n(Cc2ccc(OCCN3CCCCCC3)cc2)c2ccc(O)cc12 [Bazedoxifene Acetate]	31.7% (inactive)
Cc1c(-c2ccc(O)cc2)n(Cc2ccc(OCCN3CCCCCC3)cc2)c2ccc(O)cc12 [Bazedoxifene HCl]	26.6% (inactive)
CCCSc1nc(N[C@@H]2C[C@H]2c2ccc(F)c(F)c2)c2nnn([C@@H]3C[C@H](OCCO)[C@@H](O)[C@H]3O)c2n1 [Ticagrelor]	87.1% (inactive)
C[C@@H]1CCO[C@H]2Cn3cc(C(=O)NCc4ccc(F)cc4F)c(=O)c(O)c3C(=O)N12	122% (inactive)
Cc1cc(N2CCN([C@@H]3CN[C@H](C(=O)N4CCSC4)C3)CC2)n(-c2ccccc2)n1 [Teneligliptin hydrobromide]	113% (inactive)
CCCCCCCCCCCCCCCCCC(=O)O [Stearic acid]	86.7% (inactive)
O=C([O-])[C@H](O)[C@@H](O)[C@H](O)[C@H](O)CO.O=C([O-])[C@H](O)[C@@H](O)[C@H](O)[C@H](O)CO.[Ca+2] [Calcium gluconate]	83.3% (inactive)
Nc1nc(O)c2ncn(CCC(CO)CO)c2n1 [Penciclovir]	2.92% (active)
CC(=O)OCC(CCn1cnc2cnc(N)nc21)COC(C)=O [Famciclovir]	102% (inactive)
CCC(=O)O[C@]1(C(=O)CCl)[C@@H](C)C[C@H]2[C@@H]3C[C@H](F)C4=CC(=O)C=C[C@]4(C)[C@@]3(F)[C@@H](O)C[C@@]21C [Halobetasol Propionate]	60.2% (inactive)
CCc1ccc(Cc2ccc3c(c2)[C@]2(OC3)O[C@H](CO)[C@@H](O)[C@H](O)[C@H]2O)cc1 [Tofogliflozin(CSG 452)]	92.2% (inactive)
CC[C@H](C)[C@H](N)C(=O)O [isoleucine]	114% (inactive)
Cc1c(C(=O)NN2CCCCC2)nn(-c2ccc(Cl)cc2Cl)c1-c1ccc(Cl)cc1 [Rimonabant]	94.5% (inactive)

Compound	HSV-1 infection
CC(C)c1nc(CN(C)C(=O)N[C@@H](CCN2CCOCC2)C(=O)N[C@H](CC[C@H](Cc2ccccc2)NC(=O)OCc2cncs2)Cc2ccccc2)cs1 [Cobicistat (GS-9350)]	86.4% (inactive)
CCN(c1cc(-c2ccc(CN3CCOCC3)cc2)cc(C(=O)NCc2c(C)cc(C)[nH]c2=O)c1C)C1CCOCC1 [Tazemetostat (EPZ-6438)]	106% (inactive)
Nc1cc(N2CCCCC2)nc(N)[n+]1OS(=O)(=O)[O-] [Minoxidil sulphate]	97.8% (inactive)
N[C@@H](CCC(=O)O)C(=O)[O-].[Na+] [L-Glutamic acid monosodium salt]	84.3% (inactive)
Cc1ccc(C(C)C)c(O)c1 [Thymol]	95.3% (inactive)
CCC(=O)O[C@@H]1CC(=O)O[C@H](C)C/C=C/C=C/[C@H](O)[C@H](C)C[C@H](CC=O)[C@H](O[C@@H]2O[C@H](C)[C@@H](O[C@H]3C[C@@](C)(O)[C@@H](OC(=O)CC)[C@H](C)O3)[C@H](N(C)C)[C@H]2O)[C@H]1OC [Midecamycin]	96.5% (inactive)
CN(N=O)C(=O)NC1C(O)OC(CO)C(O)C1O (stereo unspecified) [Streptozotocin (STZ)]	73.6% (inactive)
O=C(O)CSc1nnc(Br)n1-c1ccc(C2CC2)c2ccccc12 [Lesinurad]	87.1% (inactive)
CCCCCOc1ccc(-c2cc(-c3ccc(C(=O)N[C@H]4C[C@@H](O)[C@@H](O)NC(=O)[C@@H]5[C@@H](O)[C@@H](C)CN5C(=O)[C@H]([C@H](O)CC(N)=O)NC(=O)[C@H]([C@H](O)[C@@H](O)c5ccc(O)c(OS(=O)(=O)O)c5)NC(=O)[C@@H]5C[C@@H](O)CN5C(=O)[C@H]([C@@H](C)O)NC4=O)cc3)no2)cc1 [Micafungin Sodium]	105% (inactive)
CCc1c(Cl)c(O)c(Cl)c(O)c1C(=O)O[C@H]1[C@H](O)[C@H](OC)[C@H](OC/C2=C\C=C\C[C@H](O)/C(C)=C/[C@H](CC)[C@@H](O[C@@H]3OC(C)(C)[C@@H](OC(=O)C(C)C)[C@H](O)[C@@H]3O)/C(C)=C/C(C)=C/C[C@@H]([C@@H](C)O)OC2=O)O[C@@H]1C [Fidaxomicin]	126% (inactive)
CC(=C(CCOC(=O)C(C)C)SSC(CCOC(=O)C(C)C)=C(C)N(C=O)Cc1cnc(C)nc1N)N(C=O)Cc1cnc(C)nc1N (stereo in doubt) [Sulbutiamine]	92.2% (inactive)
C[N+](C)(C)CC(O)CC(=O)[O-] (racemic) [DL-Carnitine HCl]	94.4% (inactive)
Nc1ccc(S(=O)(=O)Nc2cncc(Cl)n2)cc1 [Sulfalozine sodium]	105% (inactive)
C=C[C@]1(C)C[C@@H](OC(=O)CS[C@@H]2C[C@H]3CC[C@@H](C2)N3C)[C@]2(C)[C@H](C)CC[C@]3(CCC(=O)[C@H]32)[C@@H](C)[C@@H]1O [Retapamulin]	32.7% (inactive)
COc1cccc(-c2c(C)n(Cc3c(F)cccc3C(F)(F)F)c(=O)n(C[C@H](NCCCC(=O)O)c3ccccc3)c2=O)c1F [Elagolix Sodium]	109% (inactive)
OC(c1ccccc1)(c1ccccc1)C12CC[N+](CCOCc3ccccc3)(CC1)CC2 [Umeclidinium bromide]	100% (inactive)
CC1CNc2c(cccc2S(=O)(=O)N[C@@H](CCCNC(=N)N)C(=O)N2CC[C@@H](C)C[C@@H]2C(=O)O)C1 (stereo partly specified) [Argatroban]	99.1% (inactive)
CC1CNc2c(cccc2S(=O)(=O)N[C@@H](CCCNC(=N)N)C(=O)N2CC[C@@H](C)C[C@@H]2C(=O)O)C1 (stereo partly specified) [Argatroban Monohydrate]	97.4% (inactive)
